# Article PMC5540273 (PLoS ONE, 2017)
# What was measured:
# [1] = tested on: ZAK
# [2] = tested on: AAK1; details: concentration: 1 μM, replicates: in singlicate; n = 1
# [3] = tested on: ABL1-nonphosphorylated; details: concentration: 1 μM, replicates: in singlicate; n = 1
# [4] = tested on: ABL1-phosphorylated; details: concentration: 1 μM, replicates: in singlicate; n = 1
# [5] = tested on: ABL2; details: concentration: 1 μM, replicates: in singlicate; n = 1
# [6] = tested on: ACVR1B; details: concentration: 1 μM, replicates: in singlicate; n = 1
# [7] = tested on: ACVR1; details: concentration: 1 μM, replicates: in singlicate; n = 1
# [8] = tested on: ACVR2A; details: concentration: 1 μM, replicates: in singlicate; n = 1
# [9] = tested on: WEE2
# [10] = tested on: T1, YSK1
# T1 construct: gene STK25
# [11] = tested on: T2, VPS34
# T2 construct: gene PIK3C3
# [12] = tested on: TYK2(JH2domain-pseudokinase)
# [13] = tested on: T3, YANK1
# T3 construct: gene STK32A
# [14] = tested on: T4, YSK4
# T4 construct: gene MAP3K19
# [15] = tested on: T5, p38-alpha
# T5 construct: gene MAPK14
# [16] = tested on: T6, YANK3
# T6 construct: gene STK32C
# [17] = tested on: ULK3
# [18] = tested on: T7, p38-beta
# T7 construct: gene MAPK11
# 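Throughout, for %Inh: KINOMEscan kinase panel screen.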
# 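Throughout, for Kd: kd values determined as follow-up on hits from a single-replicate KINOMEscan panel screen.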
smiles,measurement,setting,value
Cc1cccc(-c2cc(Nc3ccncc3)c3ccccc3n2)n1 [GSK223675],Kd,[1],> 10000 nM
same,%Inh,[2],12%
same,%Inh,[3],0%
same,%Inh,[4],0%
same,%Inh,[5],0%
same,%Inh,[6],88%
same,%Inh,[7],0%
same,%Inh,[8],0%
CCn1c(-c2cccnc2O)nc2cnccc21 [SB-736715],Kd,[9],> 10000 nM
same,%Inh,[2],0%
same,%Inh,[3],43%
same,%Inh,[4],0%
same,%Inh,[5],4%
same,%Inh,[6],0%
same,%Inh,[7],0%
same,%Inh,[8],0%
CCn1c(-c2ccccn2)nc2cnccc21 [SB-736398],Kd,[10],> 10000 nM
same,%Inh,[2],0%
same,%Inh,[3],0%
same,%Inh,[4],4%
same,%Inh,[5],0%
same,%Inh,[6],0%
same,%Inh,[7],18%
same,%Inh,[8],0%
CS(=O)(=O)c1ccc(-c2c(-c3ncn[nH]3)sc(N3CCOCC3)c2C#N)cc1,Kd,[11],110 nM
same,%Inh,[2],18%
same,%Inh,[3],30%
same,%Inh,[4],13%
same,%Inh,[5],7%
same,%Inh,[6],14%
same,%Inh,[7],0%
same,%Inh,[8],0%
COc1ccc2nc(-c3cccc(C)n3)nc(Nc3ccncc3)c2c1 [GSK204919],Kd,[12],2000 nM
same,%Inh,[2],0%
same,%Inh,[3],0%
same,%Inh,[4],0%
same,%Inh,[5],12%
same,%Inh,[7],0%
same,%Inh,[8],0%
Cn1cncc1-c1ccc2ncnc(Nc3ccc(OCc4ccccc4)cc3)c2c1 [GW320571],Kd,[13],> 10000 nM
same,%Inh,[2],2%
same,%Inh,[3],0%
same,%Inh,[4],10%
same,%Inh,[5],10%
same,%Inh,[6],2%
same,%Inh,[7],22%
same,%Inh,[8],16%
O=c1cc(N2CCOCC2)nc2n(Cc3cccc(Cl)c3Cl)ccn12 [GSK2286295],Kd,[11],2.1 nM
same,%Inh,[2],6%
same,%Inh,[3],0%
same,%Inh,[4],0%
same,%Inh,[5],3%
same,%Inh,[6],0%
same,%Inh,[7],0%
same,%Inh,[8],0%
NC(=O)c1nnc2ccccc2c1N,Kd,[14],300 nM
same,%Inh,[2],35%
same,%Inh,[3],25%
same,%Inh,[4],6%
same,%Inh,[5],65%
same,%Inh,[6],0%
same,%Inh,[7],0%
same,%Inh,[8],22%
C[C@@H]1CCCCN1c1cc(-c2ccc3c(N)n[nH]c3c2)nc(N)n1 [GSK2258759],Kd,[15],2100 nM
same,%Inh,[2],43%
same,%Inh,[3],0%
same,%Inh,[4],0%
same,%Inh,[5],0%
same,%Inh,[6],0%
same,%Inh,[7],24%
same,%Inh,[8],0%
CS(=O)(=O)c1ccc(-c2nc3n(c2-c2ccncc2)CCC3)cc1 [SKF-105942],Kd,[16],> 10000 nM
same,%Inh,[2],14%
same,%Inh,[3],0%
same,%Inh,[4],8%
same,%Inh,[5],9%
same,%Inh,[6],0%
same,%Inh,[7],10%
same,%Inh,[8],0%
O=C(O)COc1ncnc2cc(-c3ccc4[nH]ncc4c3)sc12,Kd,[14],20 nM
same,%Inh,[2],52%
same,%Inh,[3],33%
same,%Inh,[4],7%
same,%Inh,[5],0%
same,%Inh,[6],31%
same,%Inh,[7],1%
same,%Inh,[8],4%
O=C(Nc1n[nH]c2nc(-c3nccs3)c(Br)cc12)C1CC1 [SB-742251],Kd,[14],210 nM
same,%Inh,[2],15%
same,%Inh,[3],0%
same,%Inh,[4],22%
same,%Inh,[5],7%
same,%Inh,[6],0%
same,%Inh,[7],6%
same,%Inh,[8],0%
CN1C(=O)C(Nc2ccc(Cl)c(C(=O)O)c2)=C(c2ccc(Cl)cc2)C1=O [SB-404290],%Inh,[2],100%
same,%Inh,[3],21%
same,%Inh,[4],0%
same,%Inh,[5],19%
same,%Inh,[6],4%
same,%Inh,[7],12%
same,%Inh,[8],0%
COc1ccccc1-c1ccc2c(NC(=O)C3CC3)n[nH]c2n1 [SB-711239],Kd,[17],> 10000 nM
same,%Inh,[2],9%
same,%Inh,[3],0%
same,%Inh,[4],88%
same,%Inh,[5],0%
same,%Inh,[6],18%
same,%Inh,[7],0%
same,%Inh,[8],29%
CC1=C(C(=O)Nc2cc3cn[nH]c3cc2F)C(c2ccc(C(F)(F)F)cc2)CC(=O)N1 (stereo not shown) [GSK429286],%Inh,[2],0%
same,%Inh,[3],0%
same,%Inh,[4],0%
same,%Inh,[5],19%
same,%Inh,[6],0%
same,%Inh,[7],0%
same,%Inh,[8],83%
Nc1ncnc2[nH]c(-c3ccccc3)nc12 [AH5015],Kd,[12],96 nM
same,Kd,[13],> 10000 nM
same,Kd,[14],270 nM
same,%Inh,[2],0%
same,%Inh,[3],7%
same,%Inh,[4],44%
same,%Inh,[5],19%
same,%Inh,[6],0%
same,%Inh,[7],37%
same,%Inh,[8],7%
Cc1ccc(NC(=O)Nc2cc(C(C)(C)C)nn2-c2ccccc2)cc1 [GSK1014915],Kd,[15],58 nM
same,Kd,[18],540 nM
same,%Inh,[2],0%
same,%Inh,[3],0%
same,%Inh,[4],2%
same,%Inh,[5],14%
same,%Inh,[6],0%
same,%Inh,[7],7%
same,%Inh,[8],6%
